In PubChem BioAssay AID651995 (Sanford-Burnham Center for Chemical Genomics, 2013):
The campaign covered roughly 2,500 compounds. About 480 (19%) were called active.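 Rule for the calls: active = mean inhibition above about 25% (limit read from the data); inactive = the rest.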 These entries were drawn from the full list.

experiment: Wnt3a reporter signal inhibition, confirmation, counter-screen for Gli-SUFU antagonist project, Wnt-LIGHT cells, luminescence, single concentration (AID 651995); details: Wnt3a-driven luciferase reporter, at 6.25 µM, hits give high values

| SMILES | inhibition |
| --- | --- |
| O=C1/C(=C\c2cccnc2)CN(Cc2ccccc2)C/C1=C\c1cccnc1 | -9.32% (inactive) |
| CC(C)Oc1ccc(/C=N/NC(=O)c2nnn(-c3nonc3N)c2CN(C)C2CCCCC2)cc1 | -59.5% (inactive) |
| CCOC(=O)c1cnc(Nc2nc3ccccc3o2)nc1CSC(=S)N1CCCCC1 | -97.9% (inactive) |
| O=C(O)c1ccc(N/N=C/c2ccc3ncccc3c2)cc1 | 95% (active) |
| CCCOc1ccccc1C1CC(=O)Nc2cc3c(cc21)OCO3 (stereo unspecified) | -18.6% (inactive) |
| CN(C)c1cc[n+](Cc2ccccc2)cc1 | 12.4% (inactive) |
| COC(=O)c1ccccc1NC(=O)C1(S(=O)(=O)c2ccc(Cl)cc2)CC1 | -1.78% (inactive) |
| CC(C)(C)c1ccc(Oc2ccc(N)cc2)cc1 | 106% (active) |
| COc1cc(C(=O)OC(C)C(=O)NCC2CCCCC2)cc(NC(=O)c2ccco2)c1OC (stereo unspecified) | -76.6% (inactive) |
| CC(=O)N1CCCc2cc(S(=O)(=O)N3CCCC(C(=O)N4CCN(c5cccc(Cl)c5)CC4)C3)ccc21 (stereo unspecified) | 29.8% (active) |
| C/C(=N\Nc1ccc(Cl)nn1)c1ccccc1O | -26.7% (inactive) |
| Brc1c(CSc2nncc3ccccc23)nc2ccccn12 | 1.67% (inactive) |
| Cc1ccc(C(=O)C[n+]2cc(-c3ccccc3)n3c2CCCCC3)cc1 | -0.91% (inactive) |
| Cc1c(Cl)c([N+](=O)[O-])nn1Cc1ccc(C(=O)N/N=C\c2cc(Cl)ccc2O)o1 | 61.7% (active) |
| Cc1ccsc1C(=O)OCC(=O)c1cc(C)n(CC2CCCO2)c1C (stereo unspecified) | 104% (active) |
| COc1ccccc1CCNC(=O)C(=O)NCCC1CCCCN1S(=O)(=O)c1cccs1 (stereo unspecified) | -17.3% (inactive) |
| CC[n+]1c(C)n(-c2ccccc2)c2ccc(NC(C)=O)cc21 | 43.4% (active) |
| COc1ccc(Cn2c(-c3ccc(Cl)cc3)c[n+]3ccccc23)cc1 | -74.3% (inactive) |
| Cc1nonc1C1CCCN1C(=O)c1cc(COc2cccc(C(F)(F)F)c2)on1 (stereo unspecified) | -42% (inactive) |
| O=[N+]([O-])c1ccc(N2CCN(CC(O)COc3ccccc3)CC2)cc1 (stereo unspecified) | -30.2% (inactive) |
| CCCCC(=O)NC(c1ccc(OC)c(OC)c1)c1ccc2cccnc2c1O (stereo unspecified) | 53.4% (active) |
| CCc1c(C)nc2cc(C)[nH]n2c1=O | -9.69% (inactive) |
| COc1ccc(NS(=O)(=O)c2ccc(NC(C)=O)cc2)cc1OC | 13.2% (inactive) |

| SMILES | inhibition |
| --- | --- |
| COc1ccc(NC(=O)[C@H](NC(=O)[C@@H]2Cc3ccccc3CN2)c2ccccc2)cc1 | -2.11% (inactive) |
| O=C(NCCOCc1ccc(Cl)cc1)c1ncn[nH]1 | 33.3% (active) |
| O=C(Nc1ccnn1C1CCN(C/C=C/c2ccc(F)cc2)CC1)C1CCCC1 | -63.4% (inactive) |
| CN(NC(=O)c1ccccc1F)c1nc(C(F)(F)F)nc2ccccc12 | -20% (inactive) |
| CCN1/C(=C/C(=S)Nc2ccccc2)Sc2ccccc21 | -77.3% (inactive) |
| C=CCn1c(SCC(=O)CC(=O)OCC)nc2cc(C(=O)N3CCC(C(N)=O)CC3)ccc2c1=O | -31.2% (inactive) |
| CCn1c(SCc2ccccc2)nc2cc(OC)c(OC)cc2c1=O | -22.5% (inactive) |
| CC1(C)CC2CC(C)(CN2c2ncnc3ccc(Br)cc23)C1 (stereo unspecified) | 19% (inactive) |
| O=C(c1cc(Cl)cc(Cl)c1)N1CCC(=O)N(C(COCc2ccccc2)Cc2ccccc2)CC1 (stereo unspecified) | -8.85% (inactive) |
| O=C(CN1CCN(S(=O)(=O)c2cc(Cl)ccc2Cl)CC1)c1ccc(O)c(O)c1 | 73.7% (active) |
| CNc1nnc(-c2ccco2)s1 | -3.08% (inactive) |
| Cc1ccc(NC(=S)Nc2ccc(F)cc2)cc1 | -8.22% (inactive) |
| COc1cccc2cc(C(N)=O)/c(=N\NC(=O)c3ccccc3)oc12 | -3.11% (inactive) |
| CCOc1ccc(-n2c(O)c(/C=N/c3ccnn3Cc3ccncc3)c3ccccc3c2=O)cc1 | -8.8% (inactive) |
| COc1ccc(OC)c(Cc2cnc3nc(N)nc(N)c3c2C)c1 | 14.4% (inactive) |
| Cc1cc([N+](=O)[O-])c(-c2ccc(/C=N/n3cnnc3)o2)cc1Cl | -8.22% (inactive) |
| CCOC(=O)c1ccc(NC(=O)Cn2cnc3cc(C)c(C)cc32)cc1 | -27.9% (inactive) |
| O=C(Nc1cccc(S(=O)(=O)Nc2ccc(Cl)cc2)c1)c1ccc2c(c1)OCCO2 | -22.2% (inactive) |
| CCN(CC)CCNC(=O)c1ccc(NC(=O)c2cc(-c3ccncc3)nc3ccccc23)cc1 | -2.49% (inactive) |
| CC1(C)Cc2ccccc2/C(=C/C(=O)c2ccccc2)N1 | 9.91% (inactive) |
| CCCOc1ccc(Cc2c(Cl)nc(SC)nc2NC)cc1 | 26.9% (active) |
| COc1ccccc1/C=C/CN1CCC(CO)(Cc2ccccc2)CC1 | 3.26% (inactive) |
| CSc1ncccc1C(=O)Nc1nc2ccc(F)cc2s1 | 81.3% (active) |

| SMILES | inhibition |
| --- | --- |
| O=C(Nc1nc2ccc([N+](=O)[O-])cc2s1)c1ccc(S(=O)(=O)N2CCCc3ccccc32)cc1 | 65.8% (active) |
| COc1ccc(OC)c(/C=N/NC(=O)c2ccc[n+](CC(=O)c3ccccc3)c2)c1 | 2.64% (inactive) |
| C/C(=N\NC(=O)Cc1ccc(Cl)cc1)c1ccccn1 | 48.9% (active) |
| CC(C)C(=O)Nc1nnc(SCC(=O)N2C(C)CCCC2C)s1 (stereo unspecified) | -26.6% (inactive) |
| CCC(Cc1ccccc1)NC(=O)C1CCCCC1 (stereo unspecified) | -4.89% (inactive) |
| CN(C)CCSc1nc(N)c2c3c(sc2n1)COC(C)(C)C3 | -37.2% (inactive) |
| Cc1ccc(S(=O)(=O)N2C[C@@H]3CCCC[C@@H]3[C@@H](C)[C@H]2c2cn(Cc3ccccc3)c3ccc(F)cc23)cc1 | 30.5% (active) |
| CCN(CC(=O)Nc1cc(Cl)ccc1C)C(=O)CSCc1ccc(C)cc1 | -8.43% (inactive) |
| C=CCOc1nc2c(c(=O)n(C)c(=O)n2C)n1Cc1ccc(Cl)cc1Cl | -18% (inactive) |
| CC(C)Oc1ccc(CN2CCC(n3nccc3NC(=O)c3cccnc3)CC2)cc1 | -35.7% (inactive) |
| O=C(Nc1cc2c3c(c1)C1CCCC1CN3CC1CCCC21)c1ccc([N+](=O)[O-])cc1 (stereo unspecified) | -20.4% (inactive) |
| C=CCOC(=O)C1=C[C@@H](c2ccc3c(c2)OCO3)C[C@@H](OCCCCO)O1 | -7.34% (inactive) |
| COc1ccc(Cc2nnc(N/N=C/c3ccccc3O)[nH]c2=O)cc1OC | 59.9% (active) |
| O=C(NC1CCN(C(=S)Nc2ccc(Cl)cc2)CC1)C1CCCCC1 | -1.08% (inactive) |
| NC(N)=Nc1nc(-c2ccccc2)c2cc(Cl)ccc2n1 | -5.22% (inactive) |
| Cc1cccc(NS(=O)(=O)c2ccc(-c3cnc(C4CC4)o3)cc2)c1 | -40.9% (inactive) |
| COc1ccc(NS(=O)(=O)c2ccc(N3CCN(CCO)CC3)c([N+](=O)[O-])c2)cc1 | 26.4% (active) |
| COc1ccccc1C1C2=C(COC2=O)Nc2cc3c(cc21)OCO3 (stereo unspecified) | -30.9% (inactive) |
| Cc1ccc(Nc2nc(N3CCOCC3)nc(N3CCOCC3)n2)cc1Cl | -104% (inactive) |
| Cc1nn(C)c(Cl)c1CN1CCC(n2nccc2NC(=O)C2CCCC2)CC1 | -36.2% (inactive) |
| Cc1ccc(NC(=O)CN(C)CC(=O)Nc2cccc(F)c2)cc1[N+](=O)[O-] | 36.3% (active) |
| CCCCNc1nc2c(c(=O)n(C)c(=O)n2C)n1Cc1cccc(OC)c1 | 36.1% (active) |
| CCN(CC)S(=O)(=O)c1ccc(Cl)c(C(=O)NC(C)C(c2cccs2)N2CCCC2)c1 (stereo unspecified) | -35.1% (inactive) |

| SMILES | inhibition |
| --- | --- |
| CC(=O)OCCC(C)C | -9.39% (inactive) |
| Cc1ccc(S(=O)(=O)NC(C)C(=O)Nc2ccccc2C(=O)N2CCCC2)cc1 (stereo unspecified) | -22.3% (inactive) |
| COc1ccc2nc(SCC(=O)Nc3c(C)cc(C)cc3C)[nH]c2c1 | -15% (inactive) |
| C=CCC1(CC=C)CCCN1C(=O)c1cc(COc2ccc(-n3cncn3)cc2)on1 | -17% (inactive) |
| CC(C)OCC(O)CN1CCN(C(c2ccccc2)c2ccccc2)CC1 (stereo unspecified) | -21.2% (inactive) |
| CCOc1cccc(/C=N/NC(=S)NCCN2CCOCC2)c1O | -21.9% (inactive) |
| c1c2c(cc3sc(N4CCCCC4)nc13)OCCO2 | 85.8% (active) |
| COc1ccc2c(C)cc3nnnn3c2c1 | -7.11% (inactive) |
| Cc1cc2[nH]ncc2cc1NC(=S)NC(=O)c1ccccc1 | -34.9% (inactive) |
| CC(=O)Nc1ccc(NC(=O)c2ccc3c(c2)C(=O)N(c2ccccc2C)C3=O)cc1 | 3.62% (inactive) |
| N#Cc1ccc(C(=O)Nc2nc(-c3cccs3)c(C(=O)C(F)(F)F)s2)cc1 | 65.1% (active) |
| COc1ccc(C(=O)NCc2nnc(SCCOc3ccccc3)n2C)cc1 | -33.1% (inactive) |
| CC(C)(CNC(=O)c1ccc(Cl)c(S(=O)(=O)N2CCc3ccccc3C2)c1)N1CCOCC1 | -21.4% (inactive) |
| Cc1ccc(C)c(S(=O)(=O)N2CCN(c3ncnc4sccc34)CC2)c1 | 11.2% (inactive) |
| O=C(O)CCCn1cc(NC(=O)COc2cccc(Cl)c2)cn1 | 6.24% (inactive) |
| CNc1ccc(SC#N)cc1 | -9.54% (inactive) |
| Cc1ccc(-c2nc3c(cnn3-c3ccccc3)c(=O)o2)cc1 | 4.18% (inactive) |
| C=CCNC(=S)/N=c1/ccccn1Cc1ccccc1 | -4.94% (inactive) |
| CCNC(=S)N(CCN(CC)CC)Cc1cc2cc3c(cc2[nH]c1=O)OCO3 | -0.1% (inactive) |
| CCCc1nc(N)nc2c1C(=O)CC(C)(C)C2 | 9.89% (inactive) |
| COc1ccccc1N1CCN(Cc2cc(OC)c3c(c2)OCO3)CC1 | -25% (inactive) |
| CN1C(CC(=O)Nc2ccc(Br)cc2)c2ccccc2CC1(C)C (stereo unspecified) | -37.9% (inactive) |
